This is an account of results in PubChem BioAssay (NCI).

The panel holds about 83,000 compounds, 20% with a hit somewhere; the sample as a whole holds those more often.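 Cells were grown in 96-well plates and exposed to the test compound at a single concentration for 48 hours; results are reported as percent growth, with values below 10 considered active.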 Values without a mark were called inactive. Activity calls are given as the source filed them.

Experiment in all cases: NCI-60 one-dose screen, 48 h (100 = growth as untreated, 0 = no growth, -100 = all killed)
Holding throughout (details): 10 µM unless noted

The test system of test [1] is NCI-H23 lung.
Test [2] relates to NCI-H226 lung.
Test [3] relates to NCI-H322M lung.
The subject of test [4] is HOP-62 NSCLC.
In test [5] the test system is NCI-H460 lung.
Test [6] concerns NCI-H522 lung.
Test [7] concerns A549/ATCC NSCLC.
The subject of test [8] is 786-0 renal.
Test [9] has as its system COLO 205 colon.
Test [10] concerns DU-145 prostate.
In test [11] the test system is K-562 leukemia.
Test [12] has as its system MALME-3M melanoma.
The test system of test [13] is MDA-MB-231 breast.
Test [14] relates to RXF 393 renal.
Test [15] has as its system SF-268 CNS.
Test [16] relates to SF-295 CNS.
In test [17] the test system is SF-539 CNS.
Test [18] concerns UACC-257 melanoma.
The subject of test [19] is M14 melanoma.
In test [20] the test system is HCT-15 colon.

Consider `CCC(O)C(C)(C)C` (stereo not given), for which the growth was 102% in test [1]; 106% in test [2]; 127% in test [3]; 115% in test [4]; 105% in [5]; 106% in [6]. For the same molecule, the growth in [7] was 94.2%; in [8], 111%; in [9] it was 114%; in test [10], 108%; in test [11] it was 108%; in [12], 117%. The growth in [13] is 117%; in test [14] it was 111%; in test [15], 113%; in test [16], 97%; in [17] it was 113%; in test [18], 99.3%. Moreover, the growth was 105% in test [19] and 102% in test [20].

Turning to `COc1ccc2[nH]c(-c3ccccc3)cc2c1`, the growth is 98.9% in [1]; 96.5% in test [2]; 120% in [3]; 115% in [4]; 111% in [5]; 74.1% in test [6]. The growth is 96.2% in [7]; 103% in test [8]; 110% in test [9]; 101% in test [10]; 76.5% in test [11]; 122% in test [12]. Further, the growth was 90% in test [13]; 100% in [14]; 110% in [15]; 105% in [16]; 103% in [17]; 87.5% in test [18]. In addition, the figures for the growth in test [19] and in test [20] were 112% and 97%, respectively.

`COc1cccc(-c2nnc(N)o2)c1`: the growth in test [1] is 101%; in test [2] it was 103%; in test [3], 99.5%; in test [4] it was 102%; in [5], 107%; in test [6] it was 96.8%. The growth in [7] was 102%; in [8] it was 100%; in test [9], 117%; in test [10], 107%; in test [11], 98.1%; in [12], 106%. In addition, the growth is 124% in test [13]; 94.6% in test [14]; 111% in test [15]; 113% in test [16]; 111% in [17]; 92.7% in [18]. Further, the growth in test [19] is 91.1%; in [20], 106%.

Turning to `Nc1ncc(-c2cnn(C3CCNCC3)c2)cc1-c1nc2cc(Cl)ccc2o1`, the growth is -61.7% (active) in [1]; -63.3% (active) in test [2]; -59.1% (active) in [3]; -98.1% (active) in test [4]; -100% (active) in [5]; -87.6% (active) in test [6]. For the same molecule, the growth in test [7] is -100% (active); in test [8], -100% (active); in test [9] it was -100% (active); in test [10] it was -100% (active); in test [11], -100% (active); in test [12], -92.5% (active). The growth in test [13] was -91.7% (active); in test [14] it was -96.4% (active); in test [15], -83.4% (active); in test [16] it was -78.7% (active); in test [17], -100% (active); in test [18], -93.3% (active). The growth in [19] was -100% (active); in test [20] it was -84.9% (active).

Take `C=CC1=C(C(=O)O)N2C(=O)[C@@H](NC(=O)/C(=N\O)c3csc(N)n3)[C@H]2SC1` (stereo in doubt): the growth was 96% in test [1]; 101% in [2]; 109% in [3]; 105% in test [4]; 105% in test [5]; 106% in test [6]. Moreover, the growth is 99.4% in [7]; 105% in [8]; 103% in [9]; 113% in test [10]; 104% in [11]; 111% in test [12]. For the same molecule, the growth was 105% in test [13]; 117% in test [14]; 108% in [15]; 104% in test [16]; 95.2% in test [17]; 96.3% in test [18]. Moreover, the growth was 114% in test [19] and 105% in test [20].

As for `Nc1ccc(C2=Nc3cccc4cccc(c34)S2)cc1`, the growth was 86.9% in [1]; 59.3% in [2]; 88.1% in test [3]; 83.6% in test [4]; 89.5% in [5]; 82.7% in test [6]. Besides, the growth in [7] is 81.5%; in test [8], 121%; in test [9], 100%; in test [10] it was 98.2%; in test [11], 88.3%; in [12] it was 94.5%. The growth was 60% in [13]; 107% in test [14]; 88.9% in test [15]; 73% in test [16]; 102% in [17]; 84.3% in [18]. The growth was 83.9% in [19] and 54.5% in test [20].
